# The full ranking holds about 33,000 sequences; the median of “E-score (dimensionless, -0.5 to 0.5)” is about -0.058, and the highest 2% start at about 0.35. Many of the other results were omitted from the sample, so the highest values are more common in it than they were.
# Tested on: MvaT
# Experiment: PBM 8-mer E-score (mean of HK and ME arrays) (E-score (dimensionless, -0.5 to 0.5)); higher = stronger relative binding preference
# Procedure: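 Protein binding microarray: GST-tagged full-length MvaT (P. aeruginosa PAO1) bound to two universal double-stranded 60-mer arrays (ME and HK), each with a constant 25-mer primer and a variable 35-mer region covering all 8-mers. The 8-mer E-score (rank-based, range -0.5 to 0.5, >0.45 = specific binding) is the mean of the two arrays.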
row,Sequence,PBM 8-mer E-score
1,GGTAATAC,0.249
2,GCTCGAGA,-0.152
3,ATATTAAG,0.446
4,CATATGTA,0.252
5,CATAACAA,0.0795
6,GGGTTCAC,-0.111
7,AGAATATC,0.195
8,CCACCCTA,0.0237
9,ACCTGCAC,-0.11
10,CAGGCTCG,-0.325
11,ATTATCTA,0.269
12,ACTTAATC,0.187
13,CGGGCCAA,-0.118
14,ATAACTAA,0.32
15,GAATATTA,0.4
16,TATATCAA,0.352
17,CTCTTATA,0.289
18,AAGATATC,0.26
19,AGTTATAC,0.393
20,CCGGCCTA,-0.174
21,AAGAAACT,0.186
22,AAATAAGT,0.38
23,GGCCCACC,-0.28
24,CGATATAC,0.219
25,AAGCAGCC,-0.138

row,Sequence,PBM 8-mer E-score
1,GATGTATA,0.289
2,CCTGGTTC,-0.254
3,GCGCCACC,-0.15
4,AGATAATG,0.295
5,AAAATTAT,0.355
6,AATTACGT,0.263
7,GCCGACTA,-0.209
8,GAGCCATA,-0.0175
9,ATAAGTAA,0.371
10,CATAAAAA,0.179
11,AATAACTA,0.348
12,ATATGTCG,0.22
13,ATGACCAC,-0.00499
14,ATCTATTA,0.301
15,AGCAGACG,-0.169
16,GTGCAAAC,0.0651
17,ACTTATGG,0.206
18,AATACAAA,0.357
19,AACTTTCG,0.255
20,AACTTTTA,0.34
21,ATTAATTA,0.461
22,GTGTAACA,0.206
23,GTTATTTA,0.395
24,GCTAATGA,-0.138
25,ATAATGTA,0.401

row,Sequence,PBM 8-mer E-score
1,AGCCAACA,0.0763
2,AATAGTAG,0.294
3,AATATCAC,0.407
4,CTTATAAA,0.377
5,AATATCTG,0.207
6,CACTAATA,0.323
7,CGAAAGTC,-0.0957
8,GGATAAAA,0.265
9,ATAAATGC,0.279
10,CCGTGCGA,-0.193
11,TCAATAAA,0.22
12,ACAGTCTA,-0.0014
13,ATATGTTG,0.359
14,CGAACAAC,0.0607
15,GAAAGCGA,0.0347
16,CTATAGTA,0.223
17,ACTTATAG,0.251
18,AAACAATC,0.06
19,CGTATACA,0.17
20,CGTTAATC,0.127
21,AATTATAA,0.468
22,GTAGTATA,0.319
23,CCAATCGG,-0.128
24,GTAGTGTA,0.0767
25,GGCGTGTA,-0.134

row,Sequence,PBM 8-mer E-score
1,AGGGGCGA,-0.155
2,AATTAGTC,0.282
3,GATTAAAC,0.191
4,AAATAAAT,0.428
5,GTTATAAC,0.434
6,GCTTATGA,-0.0922
7,GCACATTA,0.19
8,ACTAAAAA,0.193
9,GGCCAGAA,-0.026
10,CGTTATCA,0.111
11,ACTCTGGC,-0.165
12,AGACAGGA,-0.156
13,AGGTCGTG,-0.0505
14,TAAATCTA,0.183
15,GCCGCGTA,-0.0692
16,CACATATC,0.178
17,CGTAATAA,0.398
18,ATTACCGA,0.0931
19,TCATGTAA,0.119
20,ATCTGCAT,0.0581
21,GAAAGTTA,0.346
22,CAATCCAA,-0.0468
23,CACTTAGC,-0.0629
24,GTTATATA,0.456
25,GGAAGTTA,0.227

row,Sequence,PBM 8-mer E-score
1,AGCTGCAC,-0.122
2,CCATACGC,-0.202
3,CGGAGACA,0.0514
4,ACATAGTC,0.172
5,AGAGGTCA,-0.266
6,AAAGTTAA,0.353
7,AGTCAGCA,-0.0242
8,ACATTAAT,0.382
9,ATAACAAC,0.228
10,TACTATAA,0.387
11,CCTTATTA,0.292
12,ACAGACTA,0.136
13,GGTTATTA,0.285
14,CAATTACA,0.288
15,AGCTAATC,-0.0533
16,AAAGTTTA,0.353
17,AATCTCGG,0.0949
18,AGTAGACA,-0.00875
19,TACGACAA,0.131
20,AATTAGGG,0.137
21,GTATAGTA,0.233
22,CAATAATC,0.19
23,AATGTATA,0.366
24,GTACTATA,0.329
25,CGCCCATC,-0.117

row,Sequence,PBM 8-mer E-score
1,GTTTTTCA,0.0388
2,GCGAATAC,0.0443
3,CCGGGAGG,-0.293
4,AAGTTAAA,0.411
5,AAGTTTGA,0.289
6,ATATAGAA,0.366
7,TATACAAA,0.392
8,ATATATCC,0.38
9,TCTATACA,0.136
10,GCATCCCC,-0.212
11,TATCGAAA,0.144
12,AATATAAG,0.351
13,ACAGATAC,0.102
14,AGCTAAGA,-0.0322
15,ATATTATG,0.411
16,GTAATATA,0.436
17,ACGGGGAT,-0.00987
18,ACTTTAAT,0.414
19,GTGTGGTA,0.118
20,ATATTTAA,0.462
21,TCGTGACA,-0.206
22,AGATAACC,-0.021
23,AAATACCG,0.271
24,ACAACTGA,0.0852
25,GAGTTTAA,0.235

row,Sequence,PBM 8-mer E-score
1,GAATTATC,0.147
2,AGTTAAGG,0.135
3,GGATATTA,0.332
4,AAGGGGTA,-0.15
5,GACCAACC,-0.0441
6,GACCTTGA,-0.138
7,TCACCTCA,-0.163
8,CTTTAATA,0.344
9,GCCGTCAC,-0.163
10,GCGTCGCC,-0.203
11,ACCCTTTC,-0.289
12,AAAATTGA,0.224
13,AGGCTTAC,-0.247
14,ATAAAAAA,0.387
15,TACATAAA,0.307
16,CTTAAAAG,0.166
17,CCATATTC,0.161
18,ATGAATTA,0.295
19,AGAAATAG,0.216
20,CGTTATTC,0.24
21,CTTCCCCC,-0.176
22,CGATAATA,0.301
23,CCTTATAA,0.338
24,ACCATATC,0.099
